Measurements from ChEMBL document CHEMBL3988442, “University of Dundee, Small-Polar-MMV Screening Library” (2021).
For some assays here: Potency and affinity values are given separately.

Experiments:
Parameters in all cases: scale not given: direction of the effect not stated beside the values
[1] = target: Protein translocase subunit SecA (Escherichia coli (strain K12)) (UniProt P10408); experiment: Assay to Identify E. coli SecA ATPase Inhibitors; assay type: functional; conditions: 30 µM
[2] = target: T1, Ubiquitin-activating enzyme e1, putative (Leishmania donovani (strain BPK282A1)) (UniProt E9BSI1); experiment: Leishmania donovani Ubiquitin Activating Enzyme (LdE1); assay type: functional; conditions: 30 µM
T1 sequence (whole entry): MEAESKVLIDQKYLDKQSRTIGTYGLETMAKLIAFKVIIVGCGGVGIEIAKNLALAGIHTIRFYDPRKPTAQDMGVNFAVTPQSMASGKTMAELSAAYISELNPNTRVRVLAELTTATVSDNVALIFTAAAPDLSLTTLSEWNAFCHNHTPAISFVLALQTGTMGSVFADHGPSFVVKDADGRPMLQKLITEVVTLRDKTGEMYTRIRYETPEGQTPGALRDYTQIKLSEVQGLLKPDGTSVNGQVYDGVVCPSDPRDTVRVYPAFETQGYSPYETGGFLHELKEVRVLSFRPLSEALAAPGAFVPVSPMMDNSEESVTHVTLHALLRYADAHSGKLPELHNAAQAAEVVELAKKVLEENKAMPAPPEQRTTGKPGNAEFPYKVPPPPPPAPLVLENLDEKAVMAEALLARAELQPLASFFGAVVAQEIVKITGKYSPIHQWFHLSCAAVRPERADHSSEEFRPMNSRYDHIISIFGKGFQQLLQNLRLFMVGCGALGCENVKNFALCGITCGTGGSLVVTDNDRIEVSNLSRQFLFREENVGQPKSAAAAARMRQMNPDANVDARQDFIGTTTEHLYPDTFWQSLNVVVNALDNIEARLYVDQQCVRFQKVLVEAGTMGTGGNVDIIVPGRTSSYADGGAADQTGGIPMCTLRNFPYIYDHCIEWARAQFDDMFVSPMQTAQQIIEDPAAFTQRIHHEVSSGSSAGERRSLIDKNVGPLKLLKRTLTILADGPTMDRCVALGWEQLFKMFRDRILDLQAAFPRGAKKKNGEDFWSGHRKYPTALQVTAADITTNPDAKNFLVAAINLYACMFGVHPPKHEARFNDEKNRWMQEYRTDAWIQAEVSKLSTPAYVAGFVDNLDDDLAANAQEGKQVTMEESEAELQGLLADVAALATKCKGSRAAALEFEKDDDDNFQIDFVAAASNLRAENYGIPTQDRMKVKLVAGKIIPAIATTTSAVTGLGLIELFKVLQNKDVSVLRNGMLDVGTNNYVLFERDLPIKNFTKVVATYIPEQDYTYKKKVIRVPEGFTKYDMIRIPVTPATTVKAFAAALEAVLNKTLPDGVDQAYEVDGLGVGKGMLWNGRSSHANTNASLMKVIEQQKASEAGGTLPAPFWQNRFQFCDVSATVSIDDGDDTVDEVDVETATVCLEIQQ

[3] = target: AMP-activated protein kinase, AMPK (Homo sapiens) (UniProt P54646+O43741+P54619+Q9UGJ0+Q9Y478+Q13131+Q9UGI9); experiment: AMP-dependent Kinase enzyme assay. An in vitro enzyme assay that detects ADP turnover that is directly proportional to AMPK activity. This uses naive AMPK that is activated during the assay with MK-8722; assay type: functional; conditions: 30 µM
[4] = target: Sialic acid-binding Ig-like lectin 9 (Homo sapiens) (UniProt Q9Y336); experiment: Hs-Siglec9 ALPHAscreen SOP 20170721; conditions: 10 µM
Sialic acid-binding Ig-like lectin 9 (Homo sapiens), sequence (Q9Y336 whole entry): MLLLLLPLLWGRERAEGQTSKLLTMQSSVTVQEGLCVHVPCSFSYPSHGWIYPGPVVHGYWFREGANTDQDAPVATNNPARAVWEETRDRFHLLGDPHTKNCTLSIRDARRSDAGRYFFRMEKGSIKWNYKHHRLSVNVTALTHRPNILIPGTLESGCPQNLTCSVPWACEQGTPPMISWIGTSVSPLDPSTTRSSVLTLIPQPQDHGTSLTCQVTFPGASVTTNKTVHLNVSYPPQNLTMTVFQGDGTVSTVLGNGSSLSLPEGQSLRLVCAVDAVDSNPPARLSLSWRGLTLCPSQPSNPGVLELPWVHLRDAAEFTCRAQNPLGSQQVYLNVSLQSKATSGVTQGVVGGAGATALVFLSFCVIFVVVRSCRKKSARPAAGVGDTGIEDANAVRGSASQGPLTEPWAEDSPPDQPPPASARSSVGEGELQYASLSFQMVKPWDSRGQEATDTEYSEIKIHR

[5] = tested on: Trypanosoma cruzi; experiment: Trypanosoma cruzi phosphomannomutase and mannose-1-phosphate guanylyltransferase assay; assay type: functional; conditions: 10 µM
[6] = target: T2, Arginase-2, mitochondrial (Homo sapiens) (UniProt P78540); experiment: in vitro enzyme assay to detect the production of urea directly proportional to the activity of Arginase II; assay type: functional; conditions: 33.3 µM; further: in the data most compounds retested in dose-response had high values
T2 sequence (whole entry): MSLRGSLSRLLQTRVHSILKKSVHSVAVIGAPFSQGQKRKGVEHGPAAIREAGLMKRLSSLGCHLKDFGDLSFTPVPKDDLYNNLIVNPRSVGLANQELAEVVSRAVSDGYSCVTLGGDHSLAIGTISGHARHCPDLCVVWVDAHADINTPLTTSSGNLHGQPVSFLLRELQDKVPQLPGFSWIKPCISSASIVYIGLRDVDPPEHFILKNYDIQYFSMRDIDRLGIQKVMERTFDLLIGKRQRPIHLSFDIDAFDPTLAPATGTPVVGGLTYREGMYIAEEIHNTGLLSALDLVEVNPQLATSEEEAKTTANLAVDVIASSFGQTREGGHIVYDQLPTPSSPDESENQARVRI

[7] = target: T3, Proteasome subunit beta (Trypanosoma cruzi) (UniProt O96673); experiment: Trypanosoma cruzi proteasome chymotrypsin-like activity (TcProtChymo) assay.; further: in the data most compounds retested in dose-response had high values; assay type: functional; conditions: 9.37 µM
T3 sequence (whole entry): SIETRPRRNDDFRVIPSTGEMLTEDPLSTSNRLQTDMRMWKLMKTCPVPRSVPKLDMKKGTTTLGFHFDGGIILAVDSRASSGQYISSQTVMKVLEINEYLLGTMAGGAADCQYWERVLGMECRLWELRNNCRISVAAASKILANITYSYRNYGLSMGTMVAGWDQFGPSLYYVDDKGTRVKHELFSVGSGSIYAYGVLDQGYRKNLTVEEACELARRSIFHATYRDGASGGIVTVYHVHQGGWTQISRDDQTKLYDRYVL

[8] = species: Homo sapiens; experiment: To identify inhibition of the IFN signalling (Jak-Stat) pathway via expression of an eGFP reporter gene under the control of an IFN-stimulated response element (ISRE) containing MxA promoter.; assay type: functional; conditions: 30 µM
[9] = target: T4, Tyrosyl-tRNA synthetase, putative (Trypanosoma cruzi (strain CL Brener)) (UniProt Q4DSP6); experiment: Trypanosoma cruzi tyrosyl tRNA synthetase (TcYRS) _High Tyrosine SOP; assay type: functional; conditions: 30 µM; further: in the data most compounds retested in dose-response had high values
T4 sequence (whole entry): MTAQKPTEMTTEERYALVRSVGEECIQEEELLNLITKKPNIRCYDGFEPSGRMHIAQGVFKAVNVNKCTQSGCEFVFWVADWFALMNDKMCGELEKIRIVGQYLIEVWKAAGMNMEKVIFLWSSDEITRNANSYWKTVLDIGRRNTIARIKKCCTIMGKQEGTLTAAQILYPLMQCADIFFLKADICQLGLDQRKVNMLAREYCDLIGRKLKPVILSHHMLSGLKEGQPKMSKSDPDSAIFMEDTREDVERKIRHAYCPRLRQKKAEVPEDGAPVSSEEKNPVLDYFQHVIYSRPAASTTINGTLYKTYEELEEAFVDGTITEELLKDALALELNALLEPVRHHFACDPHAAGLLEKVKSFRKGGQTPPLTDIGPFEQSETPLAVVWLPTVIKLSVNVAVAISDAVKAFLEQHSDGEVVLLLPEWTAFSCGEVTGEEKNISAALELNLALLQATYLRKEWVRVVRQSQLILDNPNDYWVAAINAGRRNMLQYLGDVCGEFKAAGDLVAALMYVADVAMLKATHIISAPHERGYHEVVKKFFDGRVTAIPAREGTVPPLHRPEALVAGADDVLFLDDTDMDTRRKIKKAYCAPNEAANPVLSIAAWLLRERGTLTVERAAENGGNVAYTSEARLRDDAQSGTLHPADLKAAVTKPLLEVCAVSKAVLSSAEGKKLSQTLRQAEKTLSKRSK

[10] = target: T4, Tyrosyl-tRNA synthetase, putative (Trypanosoma cruzi (strain CL Brener)); experiment: Trypanosoma cruzi tyrosyl tRNA synthetase (TcYRS) SOP; assay type: functional; conditions: 30 µM
[11] = target: Chromo domain-containing protein 1 (Saccharomyces cerevisiae (strain ATCC 204508 / S288c) (Baker's yeast)) (UniProt P32657); experiment: ScCHD-1 Enzyme Inhibition Assay; assay type: functional; conditions: 30 µM; further: in the data most compounds retested in dose-response had high values
Chromo domain-containing protein 1 (Saccharomyces cerevisiae (strain ATCC 204508 / S288c) (Baker's yeast)), sequence (P32657 whole entry, the tested form may be a part): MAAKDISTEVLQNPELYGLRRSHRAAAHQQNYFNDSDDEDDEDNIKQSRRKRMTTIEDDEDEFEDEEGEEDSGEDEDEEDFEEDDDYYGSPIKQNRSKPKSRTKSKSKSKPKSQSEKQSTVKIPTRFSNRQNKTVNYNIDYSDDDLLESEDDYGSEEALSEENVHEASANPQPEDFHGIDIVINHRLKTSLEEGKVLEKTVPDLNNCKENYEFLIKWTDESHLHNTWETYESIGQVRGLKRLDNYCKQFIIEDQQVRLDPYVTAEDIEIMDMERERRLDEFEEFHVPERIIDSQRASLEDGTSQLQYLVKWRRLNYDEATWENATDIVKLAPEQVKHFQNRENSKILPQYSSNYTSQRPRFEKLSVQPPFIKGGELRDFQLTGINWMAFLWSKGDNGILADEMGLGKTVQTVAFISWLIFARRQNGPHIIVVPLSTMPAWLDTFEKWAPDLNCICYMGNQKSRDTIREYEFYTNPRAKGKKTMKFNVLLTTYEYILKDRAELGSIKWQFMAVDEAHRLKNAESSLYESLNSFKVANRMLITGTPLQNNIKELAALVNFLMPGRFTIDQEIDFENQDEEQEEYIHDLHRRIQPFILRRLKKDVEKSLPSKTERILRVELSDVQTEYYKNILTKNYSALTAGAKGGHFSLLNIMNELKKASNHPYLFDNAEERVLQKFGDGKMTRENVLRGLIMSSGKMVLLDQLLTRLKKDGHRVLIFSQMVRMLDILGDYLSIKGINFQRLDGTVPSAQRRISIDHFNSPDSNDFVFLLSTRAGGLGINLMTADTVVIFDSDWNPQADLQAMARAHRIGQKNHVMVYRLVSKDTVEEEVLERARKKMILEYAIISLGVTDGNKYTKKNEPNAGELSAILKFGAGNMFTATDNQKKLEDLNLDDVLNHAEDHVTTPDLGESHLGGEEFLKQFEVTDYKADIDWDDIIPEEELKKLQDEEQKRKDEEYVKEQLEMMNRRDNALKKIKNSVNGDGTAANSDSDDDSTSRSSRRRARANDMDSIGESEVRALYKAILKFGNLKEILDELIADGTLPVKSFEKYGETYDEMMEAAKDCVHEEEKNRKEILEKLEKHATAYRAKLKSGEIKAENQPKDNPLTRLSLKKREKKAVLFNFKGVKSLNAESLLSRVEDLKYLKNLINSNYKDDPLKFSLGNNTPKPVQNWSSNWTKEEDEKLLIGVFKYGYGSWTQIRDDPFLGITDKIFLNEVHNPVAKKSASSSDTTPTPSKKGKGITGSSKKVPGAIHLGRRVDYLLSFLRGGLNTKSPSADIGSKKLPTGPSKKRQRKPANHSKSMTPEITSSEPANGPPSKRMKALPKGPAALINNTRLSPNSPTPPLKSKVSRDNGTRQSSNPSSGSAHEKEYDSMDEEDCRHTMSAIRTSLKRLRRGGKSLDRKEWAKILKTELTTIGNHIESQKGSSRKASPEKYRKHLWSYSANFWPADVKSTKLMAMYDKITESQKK

Protein translocase subunit SecA (Escherichia coli (strain K12)), sequence (P10408 whole entry): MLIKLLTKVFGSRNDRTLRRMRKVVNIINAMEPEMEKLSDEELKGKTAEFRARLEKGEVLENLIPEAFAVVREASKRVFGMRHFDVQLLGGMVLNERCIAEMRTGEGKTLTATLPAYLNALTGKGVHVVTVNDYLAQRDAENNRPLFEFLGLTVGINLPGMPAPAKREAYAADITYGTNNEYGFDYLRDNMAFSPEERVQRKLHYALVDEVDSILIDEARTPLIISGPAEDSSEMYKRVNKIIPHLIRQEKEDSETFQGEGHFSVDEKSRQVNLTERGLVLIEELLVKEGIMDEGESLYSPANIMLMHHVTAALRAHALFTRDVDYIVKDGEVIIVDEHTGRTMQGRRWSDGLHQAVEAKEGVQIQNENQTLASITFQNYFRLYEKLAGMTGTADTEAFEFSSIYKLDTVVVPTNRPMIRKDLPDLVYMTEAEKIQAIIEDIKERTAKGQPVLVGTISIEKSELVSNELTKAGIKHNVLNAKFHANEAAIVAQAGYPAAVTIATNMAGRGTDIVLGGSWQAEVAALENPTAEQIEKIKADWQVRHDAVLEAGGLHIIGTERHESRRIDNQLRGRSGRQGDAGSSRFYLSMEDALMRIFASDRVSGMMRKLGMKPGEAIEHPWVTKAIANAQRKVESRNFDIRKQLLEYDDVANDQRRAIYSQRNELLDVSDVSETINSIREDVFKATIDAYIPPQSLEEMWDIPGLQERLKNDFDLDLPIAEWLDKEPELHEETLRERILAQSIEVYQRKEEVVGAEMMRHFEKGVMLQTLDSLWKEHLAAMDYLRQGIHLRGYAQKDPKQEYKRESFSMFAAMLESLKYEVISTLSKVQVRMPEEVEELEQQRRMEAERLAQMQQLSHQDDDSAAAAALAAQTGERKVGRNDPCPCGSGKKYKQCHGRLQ

Structure (SMILES)	Percent Effect [1] [%]	Percent Effect [2] [%]	Percent Effect [3] [%]	Percent Effect [4] [%]	Percent Effect [5] [%]	Percent Effect [6] [%]	Percent Effect [7] [%]	Percent Effect [8] [%]	Percent Effect [9] [%]	Percent Effect [10] [%]	Percent Effect [11] [%]
O=C(c1c[nH]c(=O)c(Cl)c1)N1C[C@@H]2CC[C@H](C1)N(Cc1ccccc1)C2	-3.94	5.48	12.1	13.9	2.58	-8.78	15.2	9.64	2.08	11.1	-3.03
CCc1ncc2c(n1)CN(Cc1nc(-c3ccccn3)no1)CC2	-8.41	15.8	-29.3	15.4	11.7	1.44	2.79	-20.6	15.3	25.9	-10.3
COc1ccc(NC(=O)N2CCN(c3ncccn3)CC2)cn1	-0.45	8.22	2.23	-2.77	-3.53	3.64	7.63	11.7	4.3	10	-3.82
Cc1csc(NC(=O)CN(C)CC2CCCN2c2cccnn2)n1 (configuration not stated)	-4.27	0	-8.12	2.96	-6.05	5.42	15.5	9.4	11.9	8.54	-4.21
CN(C)C(=O)N1CCc2c(nnn2C)C1COCc1ccccc1 (configuration not stated)	-4.49	21.3	-8.1	-0.726	5.21	-42.1	13.7	-0.202	7.29	27.5	-6.92
CCn1cc(N2Cc3nc(N)ncc3C2=O)cn1	-6.38	12	-9.46	-1.51	7.47	-20.6	13.9	2.34	7.41	17.9	-15.1
c1cnn(Cc2nnc(C3CCN(C4CCOCC4)CC3)n2C2CC2)c1	-7.04	13.3	-7	24.9	3.99	5.73	16.2	12.2	7.1	16.1	103
CCn1nc2c(cc1=O)CN(Cc1nc3ccccc3c(=O)[nH]1)CC2	-5.88	5.48	-24.8	-1.63	-1.57	-1.36	18.3	10.3	6.45	10	-4.67
CSCCNC(=O)c1ccc(OC2CCN(CC(C)(C)C)CC2)c(Cl)c1	-3.94	8.11	-0.678	31.3	7.53	0.248	7.47	-3.54	2.15	8.64	-9.27
CCN(c1ccc(C(=O)NCCCN2CCCC2)cc1)S(=O)(=O)CC	-0.13	5.26	-1.17	-1.94	-9.83	-7.1	14.1	-5.53	4.25	7.79	-3.78
O=C(NCC1CCOCC1)[C@H]1C[C@@H]2CCN(Cc3ccncc3)C[C@@H]2O1	-1.48	-2.67	-3.45	1.78	3.28	-1.25	14	-16.5	1.04	7.5	-5.98
O=C1CN(Cc2nnc(-c3ccc(Br)cc3)o2)CCN1	0.69	18.1	-9.97	2.35	2.04	-1.77	15.6	11.5	2.1	2.56	-3.39
Cn1cnc(S(=O)(=O)NCCN2CCCCCC2=O)c1Cl	-8.78	5.41	-41.8	6.15	-3.87	-0.802	0.721	17.8	-0.493	-6.17	-8.21
O=C(Cc1ccc2c(c1)OCCO2)NC1CCCC1	-5.5	18.2	2.67	-8.79	-11.2	-2.85	5.74	32.2	1.94	7.32	-5.69
O=C(c1ccncc1)N1Cc2ccccc2OC2(CCOCC2)C1	-2.73	9.46	10.5	1.54	0.395	-5.8	16.1	7.47	4.3	6.49	-15.3
CCn1cc(CN2CC3CCCN3C[C@H]2C)c(C)n1 (some centres not stated)	-2.31	9.46	3.58	-8.58	-1.98	-2.09	20.3	2	4.3	9.09	-14.7
COCCN1CCN(C(=O)c2ccncc2F)Cc2cccnc21	2.77	6.67	4.36	-2.01	-10.6	-1.58	20.3	0.197	3.17	-5.13	-10.5
CCCC(NC(=O)c1ccc(OC)cc1F)c1nnn[nH]1 (configuration not stated)	-2.26	5.33	-8.28	11.5	5.16	17.2	9.24	-13.2	4.92	8.64	-4.91
Cc1ccc(C(O)CNC(=O)NCc2nc(C)cs2)cc1 (configuration not stated)	-1.18	5.41	2.46	3.69	-6.56	1.43	12.9	5.94	2.65	12.2	-3.85
Cc1noc(C)c1CNCC1CCCN1c1cccnn1 (configuration not stated)	-6.8	-5.2	5.72	-3.1	-4.02	-3.16	-2.83	6.36	1.91	-2.35	-1.61
Cc1cc(NC(=O)Cn2cc(C#N)c(=O)c3cc(Br)ccc32)no1	-5.99	-45.3	-1.25	3.63	-1.27	-9.9	13.8	19.5	-14.8	-60.5	80.7
CCCc1nc(NCCCO)c2c(n1)c(C)nn2CC	-3.3	6.67	9.08	11.8	-1.38	-9.33	14.2	12.4	8.47	12.8	-10.1
